High-throughput results from PubChem BioAssay.
In the library only some 21% were active in any assay of this set; here they are far more common.
Sm TGR inh – blocks Schistosoma mansoni thioredoxin glutathione reductase; Q962Y6; purified TGR, DTNB reduction, TNB absorbance 405 nm; Potency, µM (highest dose often 114 µM), without a hit: at the highest dose activity change, negative = inhibition, most hits filed as inhibitors; hit rate 3% among 360,000; AID 485364; further: potency means the concentration at half of the fitted maximal effect; on the % scale 0 is the no-effect control and ±100 the full control effect; nearly all actives have a fitted effect of over 60% in size
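Kinetic colorimetric format: TGR-catalysed, NADPH-driven DTNB reduction monitored via TNB absorbance. Enzyme dispensed at 20 nM; compound exposure 15 min at room temperature before reaction start.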
Cycloheximide cs – counter-screen hit for Shiga toxin inhibitors, cycloheximide; hit rate 12% among 300,000; max response, %; cell reporter, cycloheximide protein synthesis inhibition counterscreen; in the data active means max response mostly above about 13%, no sharp cut-off; inactive means mostly below about 14%; further: read at 38.3 µM for the half of the compounds with a filed dose; 0% is about no effect
NS1 inh – blocks influenza NS1 protein function | Potency, µM (doses to about 46.1 µM), inactives show at the top dose activity, positive = more growth | hit rate 0.4% among 270,000; calls by dose curve; further: potency means the concentration at half of the fitted maximal effect; actives are rising curves; nearly all actives have a fitted effect of over 50% in size
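S. cerevisiae expressing influenza A NS1, grown in glucose, washed, then diluted 1:100 into pH 6.0 -URA galactose medium with 23 nl compound. Growth recovery read as OD600; NS1-free strain serves as control.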
Pf growth 96h – P. falciparum growth inhibition at 96 hour, primary screen for plastid delayed-death inhibitors. P. falciparum luciferase reporter growth, 96 h. Potency, µM (top dose mostly 28.7 µM), inactives show at the top dose activity change, negative = inhibition, hits mostly inhibitors. hit rate 6.9% among 320,000; further: potency means the concentration at half of the fitted maximal effect; on the % scale 0 is the no-effect control and ±100 the full control effect
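Luminescence readout: decreased luciferase signal marks inhibited growth of reporter-expressing P. falciparum in infected red cells (2% hematocrit, 0.05% parasitemia final), exposed to compound two generations (96 h, 37 C, 5% CO2).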
Shiga inhibitor – Shiga toxin inhibition; inhibition, % at 38.7 µM; hit rate 9.2% among 290,000; Vero cells, Shiga toxin protein synthesis inhibition reporter; in the data active means inhibition mostly above about 28%, no sharp cut-off; inactive means mostly below about 43%; further: 0% is about no effect
Pf growth 48h – inhibits P. falciparum growth in the first generation, 48 h; P. falciparum luciferase growth in erythrocytes, 48 h; Potency, µM (series often up to 28.7 µM), without a hit: top-dose activity change, negative = inhibition, usual class: inhibitors; hit rate 5.9% among 310,000; further: potency means the concentration at half of the fitted maximal effect; on the % scale 0 is the no-effect control and ±100 the full control effect
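Here the parasites carry a stable luciferase gene and grow inside erythrocytes in Albumax-based RPMI medium with compound for one erythrocytic cycle. Activity is scored as loss of luminescent signal.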
* marks the source's active call; other numbers are inactive results; ? = inconclusive; · = not tested or not shown; + = active, no number; [ ] = another dose, or the depositor's remark. Unless noted, the call rests on the fitted dose curve; in most records, active means well fitted curve in the direction sought with a large enough effect; inconclusive means small, poorly fitted or top-dose-only effect, or another doubt; inactive means no such curve, though single readings can be large; an effect the other way counts as inactive or inconclusive.

SMILES | Sm TGR inh | Cycloheximide cs | NS1 inh | Pf growth 96h | Shiga inhibitor | Pf growth 48h
COC(=O)c1c(NC(=O)CCc2ccc(C)o2)sc(C)c1C | 40µM* | 3 | · | 5% | 22 | -9%
Cc1cc(Cl)ccc1NC(=O)c1cc2ccccn2n1 | 1% | · | · | · | · | ·
Cc1cccc(-c2nn3c(=O)cc(CN4CCN(S(=O)(=O)c5ccc(Cl)cc5)CC4)nc3s2)c1 | 4% | · | · | · | · | ·
O=C1Nc2ccccc2/C1=N/c1sc2c(c1C(=O)NCCc1ccccc1)CCCC2 | ? | 34 | -5% | 131% | 39* | ?
CCCCCCC(c1c(C)n(C)n(-c2ccccc2)c1=O)c1c(C)n(C)n(-c2ccccc2)c1=O | -9% | -3 | -4% | 7% | -7 | 13µM*
CSC(=S)N(C)C1CCS(=O)(=O)C1 (stereo unspecified) | 5% | -1 | 4% | 0% | 24 | 18%
COc1ccc(CNC(=O)Cn2cccc2C(=O)c2ccccc2C)cc1 | -1% | 71* | -11% | ? | 60* | 40%
O=C(NC1CCc2ccccc21)c1cc(COc2c(F)cccc2F)on1 (stereo unspecified) | -10% | 21* | 0% | 24% | 37 | 7%
Cc1cc(C)n2nc(SCC(=O)c3ccc[nH]3)nc2n1 | 32µM* | -1 | 4% | 1% | -2 | ?
OC1CCN(c2c3c(nc4cc(-c5cccc(F)c5)nn24)CCCC3)CC1 | 15% | 33* | -130% | 19% | 81 | 9.3µM*
COc1ccc(OC)c(CNc2ccc3c(c2)CCC3)c1 | ? | 43* | 11% | 10µM* | 66* | ?
CCn1c(SCC(=O)Nc2ccc3[nH]c(=O)[nH]c3c2)nc2ccccc21 | -13% | · | · | -16% | · | 17%
CCc1nc2ccccc2[nH]1 | -3% | -2 | 8% | 0% | -5 | ·
O=C(CN1C(=O)C2CCCCC2C1=O)Nc1nc2ccc(F)cc2s1 (stereo unspecified) | -6% | · | · | 29% | · | -5%
O=C(Cn1nnc2ccccc2c1=O)Nc1cccc(S(=O)(=O)N2CCOCC2)c1 | 1% | -3 | 8% | -27% | 36 | ?
N#Cc1cc2ccccc2nc1SCC(=O)Nc1ccc(S(=O)(=O)N2CCCC2)cc1 | -10% | -1 | ? | ? | 6 | 9.3µM*
COc1ccc(N2CCN(C(=O)c3ccccc3Br)CC2)c([N+](=O)[O-])c1 | -1% | 12 | · | 12µM* | 55 | 16%[5.75 µM]
Cc1ccc(S(=O)(=O)N[C@@H](CCCCN)C(=O)CCl)cc1 | · | · | -6% | 12µM* | · | ?
Cc1ccc(C2=NN(CC(=O)NCCCN(CC(C)C)CC(C)C)C(=O)CC2)cc1 | 6% | · | · | · | · | ·
NC(=O)C1CCN(c2nc(C3CC3)nc3c2nnn3Cc2ccccc2)CC1 | -19% | -1 | 7% | ? | -11 | 13µM*
CCCS(=O)(=O)c1nc(S(=O)(=O)c2ccc(C)cc2)c(N2CCC(C)CC2)s1 | -5% | -3 | -1% | 15µM* | -2 | ?
COc1ccc(CNC(=O)Cc2c(C)c3c(cc(C)c4c(C)coc43)oc2=O)cc1 | 8% | · | · | · | · | ·
O=C(NC1CCSc2ccccc21)c1c(F)cccc1Cl (stereo unspecified) | -19% | -2 | -4% | ? | -4 | -6%
COc1cccc(C(=O)NC2CCCc3ccccc32)c1 (stereo unspecified) | -3% | 14 | ? | ? | · | -18%
O=C(O)CCS(=O)(=O)c1nc(-c2cccs2)cc(C(F)(F)F)n1 | 50µM* | -4 | -58% | ? | -22 | ·
SMILES | Sm TGR inh | Cycloheximide cs | NS1 inh | Pf growth 96h | Shiga inhibitor | Pf growth 48h
O=C(NNC(=S)NC(=O)c1cccc([N+](=O)[O-])c1)c1ccc(Br)cc1 | 2% | -4 | 5% | 33% | 10 | -16%
CCOc1ccc(OCC)c(NC(=O)c2cnc(SC)nc2-c2ccccc2)c1 | 0% | · | · | · | · | ·
O=C(NC(C(=O)c1ccccc1)N1CCOCC1)c1ccccc1 (stereo unspecified) | -25% | 16* | 15% | 10µM* | 31 | 66%
O=C(OCC(=O)N1CCCc2ccccc21)c1ccc(F)c(S(=O)(=O)N2CCOCC2)c1 | 4% | · | · | -3% | · | -29%
COc1cc(OC)c(NC(=O)N2CCc3cc(OC)c(OC)cc3C2CC(=O)O)cc1Cl (stereo unspecified) | -5% | · | · | · | · | ·
CC1=C(CC(=O)c2ccccc2)C(=O)c2ccccc2C1=O | ? | 36* | -15% | 0.83µM* | 87* | 0.74µM*
CCOc1cc(C(=O)N=c2sccn2C)ccc1OC(F)F | -9% | 35* | 9% | -11% | 71 | -7%
O=C(CNS(=O)(=O)c1cccs1)NCc1ccccc1 | 5% | 13 | · | 0% | -17 | ?
O=C(NCC1CCCCC1)c1ccc(F)c(S(=O)(=O)N2CCOCC2)c1 | -2% | · | · | 7.4µM* | · | ?
O=C(c1ccc(S(=O)(=O)N2CCOCC2)cc1)N1CCN(S(=O)(=O)c2ccc(Cl)s2)CC1 | -3% | -2 | -3% | 10% | 15 | -4%
COc1cc(/C=C2\C(=N)N3N=C(C)SC3=NC2=O)cc(Cl)c1OCCOc1ccc(NC(C)=O)cc1 | 7% | -3 | 2% | -1% | -15 | ?
CCN(C(=O)COC(=O)CCC(=O)c1ccccc1)c1c(N)n(Cc2ccccc2)c(=O)[nH]c1=O | -24% | · | · | -20% | · | -9%
CCOc1ccc(CCNC(=O)COC(=O)c2cc(S(=O)(=O)N3CCOCC3)ccc2F)cc1OCC | -16% | -1 | 12% | 13µM* | -9 | ?
Cc1ccc(Nc2ncnc3c2nnn3Cc2ccccc2)cc1 | 18% | 23* | -3% | -46% | 49* | 67%
Cc1ccc(Cl)cc1N1CCN(C(=O)CCSCc2ccccc2F)CC1 | 8% | · | · | · | · | ·
Cc1ccc(-c2nnc(-c3ccncc3)n2-c2ccc(C)cc2)cc1 | -1% | 20* | 4% | -16% | 53* | 3%
CCOc1ccc(CNc2ccc3c(c2)nc(C)n3C)cc1 | -9% | 25* | -14% | · | + | -19%
CC(C)CCn1c(=O)c2ccccc2n2c(CCl)nnc12 | 3.2µM* | 7 | 0% | ? | 2 | ?
COc1ccc(OC)c(NC(=O)Cn2cnc3sc(C)c(S(=O)(=O)N4CCN(c5ccccc5OC)CC4)c3c2=O)c1 | 9% | · | · | · | · | ·
Cc1ccc(-n2nnnc2SCC(=O)NCC2(N3CCOCC3)CCCCC2)cc1 | 0% | · | · | ? | · | ?
CCCCN(CCCC)CCNC(=O)c1cn(C)c2ccc(S(=O)(=O)N3CCOCC3)cc2c1=O | 8% | · | · | · | · | ·
